# Data from article PMC5540273 (PLoS ONE, 2017).
# Assays:
# Conditions in all cases: concentration: 1 μM, replicates: in singlicate; n = 1
# MYLK4 = system: MYLK4
# MYLK = system: MYLK
# MYO3A = system: MYO3A
# MYO3B = system: MYO3B
# NDR1 = system: T1, NDR1
# T1 construct: gene STK38
# NDR2 = system: NDR2
# NEK10 = system: NEK10
# NEK11 = system: NEK11
# NEK1 = system: NEK1
# NEK2 = system: NEK2
# NEK3 = system: NEK3
# NEK4 = system: NEK4
# NEK5 = system: NEK5
# NEK6 = system: NEK6
# NEK7 = system: NEK7
# NEK9 = system: NEK9
# NIK = system: T2, NIK
# T2 construct: gene MAP3K14
# NIM1 = system: T3, NIM1
# T3 construct: gene MGC42105
# NLK = system: NLK
# OSR1 = system: T4, OSR1
# T4 construct: gene OXSR1
# 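Also: KINOMEscan kinase panel screen.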
Structure (SMILES),%Inh (MYLK4),%Inh (MYLK),%Inh (MYO3A),%Inh (MYO3B),%Inh (NDR1),%Inh (NDR2),%Inh (NEK10),%Inh (NEK11),%Inh (NEK1),%Inh (NEK2),%Inh (NEK3),%Inh (NEK4),%Inh (NEK5),%Inh (NEK6),%Inh (NEK7),%Inh (NEK9),%Inh (NIK),%Inh (NIM1),%Inh (NLK),%Inh (OSR1)
N#Cc1ccc(Oc2ccc(Nc3ncnc4cc[nH]c34)cc2Cl)cc1,13%,30%,18%,38%,33%,0%,3%,0%,0%,10%,26%,0%,0%,0%,13%,2%,0%,30%,17%,4%
CN1c2ccc(-c3ccc(C(=O)NCCO)cc3)cc2-c2[nH]ncc2S1(=O)=O,0%,87%,6%,0%,26%,0%,0%,0%,8%,6%,45%,0%,0%,0%,0%,8%,37%,0%,0%,0%
CN1CCC(n2cnc(-c3ccc(F)cc3)c2-c2ccnc(NC3CCNCC3)n2)CC1 [SB-229482],11%,5%,14%,0%,0%,0%,13%,0%,0%,0%,9%,0%,0%,12%,1%,21%,0%,54%,52%,0%
Nc1n[nH]c2nnc(-c3ccccc3)cc12 [SB-517389],24%,19%,0%,0%,14%,0%,17%,0%,0%,5%,29%,21%,27%,0%,0%,7%,0%,15%,36%,0%
COc1ccc(Nc2nccc(N3CCC(NC(=O)Nc4ccc5c(c4)OCO5)C3)n2)cc1 (centres unmarked) [GSK1379745],0%,25%,0%,3%,0%,0%,0%,0%,0%,0%,0%,3%,25%,7%,3%,0%,1%,22%,0%,12%
CS(=O)(=O)CCNCc1nc(-c2ccc3ncnc(Nc4ccc(OCc5cccc(F)c5)c(Cl)c4)c3c2)cs1.Cl [GW583340],4%,1%,34%,0%,0%,15%,0%,0%,0%,16%,3%,0%,6%,0%,0%,11%,0%,6%,0%,0%
O=C(NCCCN1CCCC1=O)c1cnc(NCc2cc(Cl)ccc2Cl)nc1NC1CCNCC1,3%,11%,0%,0%,0%,0%,0%,0%,0%,7%,37%,0%,0%,0%,0%,0%,0%,0%,2%,0%
c1ccc(-c2ccc3c(-c4ccnc(Nc5ccc6c(c5)OCCO6)n4)cnn3n2)cc1 [GW818941],0%,11%,15%,0%,11%,0%,19%,0%,0%,0%,0%,4%,14%,15%,43%,27%,10%,7%,17%,0%
Cl.c1ccc(Cn2ccc3cc(Nc4ncnc5ccccc45)ccc32)cc1 [GW275568],26%,21%,16%,0%,32%,1%,29%,0%,0%,14%,12%,5%,28%,0%,9%,24%,0%,10%,20%,1%
Clc1ccc(-c2cc(-c3c[nH]nc3-c3ccccn3)ccn2)cc1 [GW681251],0%,0%,0%,0%,0%,0%,12%,0%,0%,0%,3%,8%,36%,0%,0%,2%,30%,16%,11%,2%
COc1ccc(NC(=O)c2ccc(-c3cc(-c4nnc(C)o4)ccc3C)cc2)cc1 [GW595885],0%,14%,16%,16%,12%,0%,16%,0%,0%,0%,5%,19%,4%,0%,0%,0%,0%,20%,10%,14%
Cl.Cl.c1ccc(-c2cc3ccncc3cc2OC2CCNCC2)cc1 [GSK1122999],21%,25%,10%,0%,0%,0%,24%,0%,0%,17%,0%,2%,22%,0%,4%,28%,3%,12%,15%,8%
Fc1cccc(COc2ccc(Nc3ncnc4sc(-c5ccc[nH]5)cc34)cc2Cl)c1 [GW707818],13%,13%,17%,0%,23%,17%,4%,24%,0%,15%,1%,0%,31%,0%,0%,17%,0%,14%,23%,0%
CC(C)(C)c1ccc(-n2cnc3c(N)ncnc32)cc1 [SKF-97263],3%,8%,1%,8%,0%,0%,0%,0%,0%,0%,0%,19%,10%,0%,16%,14%,0%,9%,26%,16%
Fc1cccc(COc2ccc(Nc3ncnc4nn5ccccc5c34)cc2Cl)c1 [GW689066],0%,0%,18%,0%,55%,0%,0%,11%,0%,0%,0%,0%,0%,0%,0%,4%,0%,13%,7%,3%
O=c1cc(N2CCOCC2)nc2n(Cc3cccc(Cl)c3)ccn12 [GSK2296823],0%,61%,0%,0%,8%,0%,0%,0%,0%,10%,3%,16%,2%,0%,2%,3%,13%,0%,0%,7%
Fc1ccc(Nc2nccc(-c3c(-c4ccc(Cl)cc4)nn4ncccc34)n2)cc1F [GW829058],0%,38%,15%,21%,24%,28%,19%,25%,17%,16%,11%,8%,13%,21%,0%,5%,43%,34%,70%,28%
COc1ccc(-c2oc3ncnc(N)c3c2-c2ccc(OC)cc2)cc1 [SB-589132],9%,18%,25%,0%,15%,37%,49%,45%,9%,5%,17%,20%,31%,0%,0%,19%,33%,37%,4%,0%
Cc1ccc(NC(=O)c2cccc(C#N)c2)cc1-c1ccc(C(=O)Nc2ccncc2)cc1 [GSK1398463],7%,14%,0%,0%,0%,0%,1%,0%,27%,28%,25%,18%,11%,0%,0%,4%,0%,8%,1%,31%
